Reference: PubChem BioAssay (Tox21)
A number with no mark means an inactive call. The source made the active and inactive calls. Calls follow the shape of the dose curve; as a rule, active = well fitted curve in the direction sought with a large enough effect in the repeat runs; inconclusive = weak or mixed curves; inactive = flat fitted curve, though single readings scatter.

Test: qHTS assay to test for compound auto fluorescence at 590 nm (red) in HEK293 cells (AID 720679)
Conditions: red autofluorescence 540/590 nm; series mostly up to 91.3 µM; fluorescence, % of fluorescent control: at the top concentration
Source text: National Center for Advancing Translational Sciences [NCATS]
NIH Chemical Genomics Center [NCGC]
U.S. Environmental Protection Agency [EPA]
National Institutes of Environmental Health Sciences [NIEHS]
National Toxicology Program [NTP]
U.S. Food and Drug Administration [FDA]
Compound auto fluorescence often interferes with screening of the compound library against various biological targets and signaling pathways. Some of these compounds may have fluorophoric properties. Such properties may interfere with the assay outputs resulting in false positives and/or negatives. To decrease such complications and ensure the compound activities are relevant in terms of biological response, the Tox21 10K compound library was screened for auto fluorescence.
From the fluorophores used as reporter signals in our screening assays, the auto fluorescence equivalencies of compounds against three fluorophores have been evaluated: Triamterene, Fluorescein and Rose Bengal sodium for blue, green and red fluorescence, respectively. The fluorescence intensities were measured using Excitation/Emission wavelengths at 405/460nm, 485/535nm and 540/590nm for blue, green and red labels, respectively. This assay includes the red fluorescence data.
Tox21 Assay Protocol Summary:
2,000 HEK293 cells in 5 uL of culture medium containing 10% dialyzed FBS per well were dispensed into black wall/clear bottom 1536-well plates using a Multidrop Combi Dispenser (Thermo Scientific). The assay plates were incubated for 4-5 hr at 37C to allow cell attachment to the well bottom, followed by the transfer of 23 nL compound or DMSO vehicle by a pintool work station (Kalypsys, San Diego, CA). After the assay plates were incubated overnight at 37C and 5% CO2, fluorescence intensities in the assay plates were measured by an Envision (PerkinElmer, Shelton, CT) plate reader using three labels for measuring blue, green and red fluorescence at […] 460, 535 and 590nm respectively.
% is scaled to controls: 0 for no effect and ±100 for the full control effect.

Row | SMILES | fluorescence, % of fluorescent control | outcome
1 | CCCC[N+](C)(CCCC)CCCC | 0.0169% | –
2 | COC(=O)C1=C(C)NC(C)=C(C(=O)OC(C)C)C1c1cccc2nonc12 (stereo not given) | 0.0072% [at 18.6 µM] | –
3 | CN(C)[C@@H]1C(=O)C(C(=O)NCN2CCCC2)=C(O)[C@@]2(O)C(=O)C3=C(O)c4c(O)cccc4[C@@](C)(O)C3C[C@@H]12 (stereo not given in full) | – | inactive
4 | CC(CO)(CO)[N+](=O)[O-] | -0.666% | –
5 | CCCc1ncc(C[n+]2ccccc2C)c(N)n1 | 0.0217% [at 18.6 µM] | –
6 | CC[C@H]1OC(=O)[C@H](C)[C@@H](O[C@H]2C[C@@](C)(OC)[C@@H](O)[C@H](C)O2)[C@H](C)[C@@H](O[C@@H]2O[C@H](C)C[C@H](N(C)C)[C@H]2O)[C@](C)(OC)C[C@@H](C)C(=O)[C@H](C)[C@@H](O)[C@]1(C)O | – | inactive
7 | O=S(=O)(O)c1cccc2ccccc12 | -0.147% | –
8 | C[N+](C)(CCOc1ccccc1)Cc1cccs1 | -0.0804% [at 46 µM] | –
9 | Nc1ccn([C@@H]2O[C@H](CO)[C@@H](O)C2(F)F)c(=O)n1 | -0.0816% [at 46 µM] | –
10 | C=CC(=O)OCCCl | -0.411% [at 95.7 µM] | –
11 | CC(=O)c1cnccn1 | 0.167% [at 95.7 µM] | –
12 | CCCCOC(=O)CCC(C)=O | 0.0205% | –
13 | Cc1ccnc(NS(=O)(=O)c2ccc(N)cc2)n1 | 0.0091% [at 18.6 µM] | –
14 | CC(C)c1ccc2ncccc2c1 | -0.172% | –
15 | NC(=O)N1c2ccccc2CC(=O)c2ccccc21 | -1.08% [at 46 µM] | –
16 | COc1cc2c(cc1OC)-c1cc3ccc(OC)c(OC)c3c[n+]1CC2 | 0.207% | –
17 | CC(=O)NC(=O)c1ccccc1O | 0.1% [at 46 µM] | –
18 | NCCCC(N)(C(=O)O)C(F)F (stereo not given) | -0.603% [at 46 µM] | –
19 | CC(C)C[C@@H](N)C(=O)O | 0.394% [at 46 µM] | –
20 | O=C(O)CNC(=O)c1ccc(CO)o1 | -0.17% | –

Row | SMILES | fluorescence, % of fluorescent control | outcome
21 | CCN(Cc1ccccc1)c1ccccc1 | 0.584% | –
22 | CC/C=C\CCOC(C)OCC (stereo not given) | 0.0417% | –
23 | CC1CCC(CO)CC1 (stereo not given) | 0.141% [at 95.7 µM] | –
24 | CC(C)(C#N)Nc1nc(Cl)nc(NC2CC2)n1 | 0.16% | –
25 | CC(=O)Nc1ccc(OCC(O)CNC(C)C)cc1 (stereo not given) | 0.294% [at 46 µM] | –
26 | CCCCCCCCCCOc1cc2c(=O)c(C(=O)OCC)c[nH]c2cc1OCC | 0.446% [at 46 µM] | –
27 | CC1=NS(=O)(=O)c2cc(Cl)ccc2N1 | 0.0367% [at 46 µM] | –
28 | CCCOC(=O)CC | -0.0163% | –
29 | CCC(C(=O)NC(=O)NC(C)=O)c1ccccc1 (stereo not given) | 0.0099% [at 46 µM] | –
30 | CCCc1nn(C)c2c(=O)[nH]c(-c3cc(S(=O)(=O)N4CCN(C)CC4)ccc3OCC)nc12 | -0.0003% [at 46 µM] | –
31 | CCC1C(=O)OCC1Cc1cncn1C (stereo not given) | 0.002% [at 46 µM] | –
32 | COC(=O)Nc1ccc(Cl)c(Cl)c1 | -0.872% | –
33 | C=CCOCC(O)CO (stereo not given) | 0.187% | –
34 | c1coc(CNc2ncnc3nc[nH]c23)c1 | 0.323% | –
35 | CN(C)C(=O)Oc1ccc[n+](C)c1 | 0.164% [at 46 µM] | –
36 | CC(=O)c1ccc2ccccc2c1 | 0.0092% | –
37 | CC(C)=CCC/C(C)=C/C#N | -0.111% [at 95.7 µM] | –
38 | CN1CC(=O)N/C1=N/C(=O)Nc1cccc(Cl)c1 | – | inactive
39 | Cc1cccc(C)c1NC(=O)CC12CCCN1CCC2 | -0.297% [at 46 µM] | –
40 | OCCCCCO | 0.0391% [at 95.7 µM] | –
